Outcome data for 40 molecules are collected here from PubChem BioAssay (Tox21).

Structures are written as SMILES. Results filed as inconclusive are left out. Active and inactive are the calls of the source. The call rests on the fitted dose curve; in most records, active means well fitted activation curve with a large enough effect in the signal ratio in the repeat runs (not every such curve was filed as active); inconclusive means weak or mixed curves; inactive means flat fitted curve, though single readings scatter; the % refers to the signal ratio.

The test is described as follows: qHTS assay to identify small molecule agonists of the hypoxia (HIF-1) signaling pathway (AID 1224846). Conditions: HRE-bla ME-180 cells, beta-lactamase ratio, 17 h; series mostly up to 76.8 µM. An excerpt:
U.S. Tox21 Program National Center for Advancing Translational Sciences [NCATS] NIH Chemical Genomics Center [NCGC] U.S. Environmental Protection Agency [EPA] National Institutes of Environmental Health Sciences [NIEHS] National Toxicology Program [NTP] U.S. Food and Drug Administration [FDA] Tox21 Assay Overview: Hypoxia-inducible factor-1 (HIF-1) is the major hypoxia-regulated transcription factor that controls cellular responses to low oxygen concentration. HIF-1 is composed of two subunits: hypoxia responsive HIF-1-alpha and constitutively expressed HIF-1-beta, which is also known as aryl hydrocarbon receptor nuclear translocator. During hypoxic conditions, HIF-1-alpha heterodimerizes with HIF-1-beta and translocates into the nucleus where the HIF-1 complex binds to the hypoxia-response element (HRE) and activates expression of target genes such as VEGF (vascular endothelial growth factor). The HIF-1 pathway is essential to normal growth and development, and is involved in the pathophysiology of cancer, inflammation, and ischemia. Using a beta-lactamase reporter-gene under control of the hypoxia response element, a cell-based assay [CellSensor(TM) HRE-bla ME-180 from Life Technologies, Carlsbad, CA] was used to measure hypoxia-induced signaling. Tox21 10K library compounds were measured for their ability to induce the reporter gene activity.
Tox21 Assay Protocol Summary: HRE-bla ME-180 cells were dispensed at 2,000 cells per well in 6 uL of assay medium containing 0.5% dialyzed FBS into black wall/clear-bottom 1536-well plates using a Multidrop Combi (Thermo Scientific, Waltham, MA) dispenser. After the assay plates were incubated at 37C and 5% CO2 for 5 hrs, 23 nL of compounds dissolved in DMSO, positive controls or DMSO only was transferred to each well of the assay plate using a Pintool station (Kalypsys, San Diego, CA). The assay plates were incubated at 37C and 5% CO2 for 17 hrs. One uL of LiveBLAzerTM B/G FRET substrate (CCF4-AM) (Life Technologies) was added to each well using a Flying Reagent Dispenser (Aurora Discovery, San Diego, CA).
As to `CC(C)(C)c1ccccc1O`, the result was inactive.

In the case of `NC(=S)Nc1ccccc1`, the outcome was inactive.

Take `Nc1cccnc1`: the outcome was inactive.

With `CCc1cccc(CC)c1N(COC)C(=O)CCl`, the outcome was inactive.

`CCCCCCOC(=O)c1ccccc1C(=O)OCCCCCC`: the result was inactive.

Consider `Oc1cc(Cl)c(Cl)cc1Cl`, for which the outcome was inactive.

As for `O=Cc1ccco1`, the result was inactive.

`C=C(C)[C@H]1Cc2c(ccc3c2O[C@@H]2COc4cc(OC)c(OC)cc4[C@@H]2C3=O)O1`: the result was inactive.

Regarding `Oc1cc(Cl)ccc1Cl`, the result was inactive.

With `COc1ccc(C(CN(C)C)C2(O)CCCCC2)cc1` (stereo not given), the result was inactive.

For the molecule `O=[N+]([O-])c1ccc(O)c([N+](=O)[O-])c1`, the outcome was inactive.

On to `O=C(CCl)c1ccccc1`, for which the outcome was inactive.

For the molecule `C=CCc1ccc(OC)cc1`, the outcome was inactive.

With `Nn1cnnc1`, the outcome was inactive.

With `CCC(CC)Nc1c([N+](=O)[O-])cc(C)c(C)c1[N+](=O)[O-]`, the result was inactive.

Regarding `CCCCCCCCCCCOC(=O)c1ccccc1C(=O)OCCCCCCCCCCC`, the result was inactive.

In the case of `CC(C)C(=O)OCC(C)(C)C(OC(=O)C(C)C)C(C)C` (stereo not given), the result was inactive.

On to `NCc1cccnc1`, for which the result was inactive.

For `C=CCc1ccc2c(c1)OCO2`, the outcome was inactive.

Turning to `CC(C)N(C(=O)SCC(Cl)=C(Cl)Cl)C(C)C`, the outcome was inactive.

As for `Brc1ccc(Oc2cc(Br)c(Br)cc2Br)c(Br)c1`, the outcome was inactive.

Take `Nc1ccc(-c2ccc(N)c(N)c2)cc1N`: the result was inactive.

Consider `CCC(=O)O[C@H]1CC[C@H]2[C@@H]3CCC4=CC(=O)CC[C@]4(C)[C@H]3CC[C@]12C`, for which the outcome was inactive.

For the molecule `c1ccc(-c2cccc(-c3ccccc3)c2)cc1`, the result was inactive.

With `COP(=S)(OC)Oc1cc(Cl)c(Cl)cc1Cl`, the outcome was inactive.

On to `C=CC(=O)OCCO`, for which the result was inactive.

Take `Oc1c(Cl)c(Cl)c(Cl)c(Cl)c1Cl`: the outcome was inactive.

Consider `CCN(N=O)C(N)=O`, for which the result was inactive.

Turning to `CC(C)NC(C)C`, the result was inactive.

As to `c1ccc(NNc2ccccc2)cc1`, the outcome was inactive.

With `CN(C)C(=O)Nc1ccc(Cl)cc1`, the result was inactive.

As to `Nc1c(Cl)cc([N+](=O)[O-])cc1Cl`, the outcome was inactive.

Take `c1ccc(P(c2ccccc2)c2ccccc2)cc1`: the outcome was inactive.

Consider `N#CCCCl`, for which the result was inactive.

Regarding `Cc1cc(Cl)ccc1OCCCC(=O)O`, the outcome was inactive.

As to `COP(=O)(OC)OC`, the result was inactive.

Take `COP(=S)(OC)Oc1ccc([N+](=O)[O-])cc1`: the result was inactive.

As to `Oc1ccc(-c2ccccc2)cc1`, the outcome was inactive.

Take `Cc1cc(C)cc(C)c1`: the outcome was inactive.

Consider `O=P(O)(O)CCCl`, for which the outcome was inactive.
